Experimental data from publication PMC7862700, “An all-to-all approach to the identification of sequence-specific readers for epigenetic DNA modifications on cytosine”.

Tests used:
Test in all cases: DAPPL (digital affinity profiling via proximity ligation, sequencing); 10 mM Tris-HCl pH 7.5, 50 mM NaCl, 1 mM DTT, 4% glycerol, room temperature, 30 min; GST-TFs on glutathione beads, 16-mer random dsDNA library, 0.1% formaldehyde crosslink after washing; high values mean tight binding
FLI1 = biological target: T1, FLI1 (Homo sapiens, UniProt Q01543 1-452); conditions: protein: recombinant; tags: N-terminal GST; dsDNA, one strand shown
T1 sequence: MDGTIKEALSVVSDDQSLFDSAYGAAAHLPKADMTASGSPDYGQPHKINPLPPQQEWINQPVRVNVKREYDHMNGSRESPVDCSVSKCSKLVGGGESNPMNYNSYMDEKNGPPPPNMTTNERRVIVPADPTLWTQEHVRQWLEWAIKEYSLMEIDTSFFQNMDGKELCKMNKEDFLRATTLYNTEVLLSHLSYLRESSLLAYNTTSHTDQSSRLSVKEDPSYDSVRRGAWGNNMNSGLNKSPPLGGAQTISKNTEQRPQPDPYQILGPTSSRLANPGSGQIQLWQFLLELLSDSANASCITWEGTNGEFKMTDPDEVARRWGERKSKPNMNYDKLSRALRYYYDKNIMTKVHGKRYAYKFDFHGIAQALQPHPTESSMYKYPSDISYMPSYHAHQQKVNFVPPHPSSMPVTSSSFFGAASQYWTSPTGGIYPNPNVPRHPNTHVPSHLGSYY
Outline: (§1)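 A tag-only sample was pooled with DNA-barcoded human transcription factors that had been expressed in yeast as GST fusions and captured on glutathione beads. The pools were incubated for 30 min at room temperature with 200 nmole of a random double-stranded 16-mer DNA library in Tris/NaCl/DTT/glycerol buffer, then washed, crosslinked with 0.1% formaldehyde, proximity-ligated (BsaI/T4 ligase, 1 h, 37 °C), PCR-amplified and sequenced on an Illumina NextSeq500. Binding signal is each hexamer's read frequency for a factor divided by its frequency for the tag-only sample.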

ELK1 = biological target: T2, ELK1 (Homo sapiens, UniProt P19419 1-428); conditions: protein: recombinant; tags: N-terminal GST; dsDNA, one strand shown
T2 sequence: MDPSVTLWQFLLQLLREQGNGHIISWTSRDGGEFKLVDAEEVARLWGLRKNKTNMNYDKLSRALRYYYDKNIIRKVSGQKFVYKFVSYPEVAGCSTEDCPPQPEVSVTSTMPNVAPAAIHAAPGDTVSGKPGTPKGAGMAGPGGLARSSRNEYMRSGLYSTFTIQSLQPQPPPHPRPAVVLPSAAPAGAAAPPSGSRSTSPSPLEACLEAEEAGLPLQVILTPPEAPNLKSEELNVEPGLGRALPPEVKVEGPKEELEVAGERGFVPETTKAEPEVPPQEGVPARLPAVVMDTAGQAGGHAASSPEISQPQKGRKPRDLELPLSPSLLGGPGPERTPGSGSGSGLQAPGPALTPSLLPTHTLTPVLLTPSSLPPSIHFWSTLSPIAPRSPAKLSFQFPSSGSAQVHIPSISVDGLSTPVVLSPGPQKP
Outline: as §1

GABPA = biological target: T3, GABPA (Homo sapiens, UniProt Q06546 1-454); conditions: protein: recombinant; tags: N-terminal GST; dsDNA, one strand shown
T3 sequence: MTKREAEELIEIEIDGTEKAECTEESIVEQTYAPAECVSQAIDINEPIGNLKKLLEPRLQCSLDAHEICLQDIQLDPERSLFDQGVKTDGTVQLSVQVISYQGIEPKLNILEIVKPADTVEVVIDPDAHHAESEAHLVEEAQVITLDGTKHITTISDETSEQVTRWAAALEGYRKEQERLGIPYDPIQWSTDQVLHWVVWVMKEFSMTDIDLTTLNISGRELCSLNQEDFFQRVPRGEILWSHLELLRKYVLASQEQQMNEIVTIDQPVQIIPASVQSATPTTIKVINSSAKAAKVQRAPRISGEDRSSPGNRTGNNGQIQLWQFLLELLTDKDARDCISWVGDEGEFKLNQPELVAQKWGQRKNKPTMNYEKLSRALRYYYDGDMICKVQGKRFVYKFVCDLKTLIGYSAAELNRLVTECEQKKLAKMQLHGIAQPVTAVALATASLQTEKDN
Outline: as §1

ERG = biological target: T4, ERG (Homo sapiens, UniProt P11308 1-479); conditions: protein: recombinant; tags: N-terminal GST; dsDNA, one strand shown
T4 sequence: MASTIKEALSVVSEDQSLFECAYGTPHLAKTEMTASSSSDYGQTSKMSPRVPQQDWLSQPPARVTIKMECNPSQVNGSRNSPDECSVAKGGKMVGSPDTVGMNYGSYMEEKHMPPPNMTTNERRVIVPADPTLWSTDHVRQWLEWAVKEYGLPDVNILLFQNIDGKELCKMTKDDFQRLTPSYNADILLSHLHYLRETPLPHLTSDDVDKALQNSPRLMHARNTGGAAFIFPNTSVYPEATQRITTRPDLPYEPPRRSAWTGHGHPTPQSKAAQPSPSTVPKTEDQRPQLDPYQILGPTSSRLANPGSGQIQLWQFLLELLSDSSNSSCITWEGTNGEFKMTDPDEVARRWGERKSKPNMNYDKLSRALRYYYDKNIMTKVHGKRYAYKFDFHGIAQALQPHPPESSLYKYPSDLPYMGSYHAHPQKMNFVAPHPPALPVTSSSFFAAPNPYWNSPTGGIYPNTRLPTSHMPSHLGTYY
Outline: as §1

ELF1 = ELF1 (Homo sapiens, UniProt P32519 1-619); conditions: protein: recombinant; tags: N-terminal GST; dsDNA, one strand shown
ELF1, sequence (P32519 whole entry): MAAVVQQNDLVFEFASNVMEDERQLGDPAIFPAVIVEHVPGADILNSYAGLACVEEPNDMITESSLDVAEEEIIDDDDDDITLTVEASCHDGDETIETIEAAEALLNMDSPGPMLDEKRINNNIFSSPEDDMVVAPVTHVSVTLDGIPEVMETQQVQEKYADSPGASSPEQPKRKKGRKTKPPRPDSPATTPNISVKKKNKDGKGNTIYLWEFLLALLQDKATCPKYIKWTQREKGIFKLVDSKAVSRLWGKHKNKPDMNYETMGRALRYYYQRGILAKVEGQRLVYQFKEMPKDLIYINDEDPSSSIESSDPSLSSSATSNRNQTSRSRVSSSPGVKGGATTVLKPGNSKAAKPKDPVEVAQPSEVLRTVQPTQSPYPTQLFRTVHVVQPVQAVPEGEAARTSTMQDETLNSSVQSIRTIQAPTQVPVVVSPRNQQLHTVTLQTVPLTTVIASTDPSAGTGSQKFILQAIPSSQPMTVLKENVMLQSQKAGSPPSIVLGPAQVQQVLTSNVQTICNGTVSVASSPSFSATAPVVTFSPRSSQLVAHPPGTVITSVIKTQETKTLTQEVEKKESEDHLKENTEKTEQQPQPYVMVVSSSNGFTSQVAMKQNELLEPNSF
Outline: as §1

EHF = biological target: T5, EHF (Homo sapiens, UniProt Q9NZC4 1-300); conditions: protein: recombinant; tags: N-terminal GST; dsDNA, one strand shown
T5 sequence: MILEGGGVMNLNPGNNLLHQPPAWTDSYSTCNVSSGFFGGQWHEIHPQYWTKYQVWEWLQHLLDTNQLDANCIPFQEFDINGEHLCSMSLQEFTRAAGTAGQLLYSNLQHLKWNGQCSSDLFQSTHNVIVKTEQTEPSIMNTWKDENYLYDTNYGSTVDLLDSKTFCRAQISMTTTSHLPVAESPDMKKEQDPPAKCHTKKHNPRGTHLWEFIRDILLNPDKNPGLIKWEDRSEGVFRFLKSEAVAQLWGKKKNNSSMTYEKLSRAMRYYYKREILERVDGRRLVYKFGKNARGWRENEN
Outline: as §1

SPI1 = SPI1 (Homo sapiens, UniProt P17947 1-270); conditions: protein: recombinant; tags: N-terminal GST; dsDNA, one strand shown
Outline: as §1

SPIB = SPIB (Homo sapiens, UniProt Q01892 1-262); conditions: protein: recombinant; tags: N-terminal GST; dsDNA, one strand shown
SPIB, sequence (Q01892 whole entry): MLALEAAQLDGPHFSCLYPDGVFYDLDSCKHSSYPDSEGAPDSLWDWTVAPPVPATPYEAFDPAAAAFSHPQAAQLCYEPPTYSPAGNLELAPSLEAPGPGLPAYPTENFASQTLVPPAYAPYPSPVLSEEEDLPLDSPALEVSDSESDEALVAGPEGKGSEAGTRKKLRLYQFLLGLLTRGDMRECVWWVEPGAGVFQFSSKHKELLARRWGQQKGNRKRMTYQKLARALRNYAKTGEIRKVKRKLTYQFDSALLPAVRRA
Outline: as §1

ELK3 = biological target: T6, ELK3 (Homo sapiens, UniProt P41970 1-407); conditions: protein: recombinant; tags: N-terminal GST; dsDNA, one strand shown
T6 sequence: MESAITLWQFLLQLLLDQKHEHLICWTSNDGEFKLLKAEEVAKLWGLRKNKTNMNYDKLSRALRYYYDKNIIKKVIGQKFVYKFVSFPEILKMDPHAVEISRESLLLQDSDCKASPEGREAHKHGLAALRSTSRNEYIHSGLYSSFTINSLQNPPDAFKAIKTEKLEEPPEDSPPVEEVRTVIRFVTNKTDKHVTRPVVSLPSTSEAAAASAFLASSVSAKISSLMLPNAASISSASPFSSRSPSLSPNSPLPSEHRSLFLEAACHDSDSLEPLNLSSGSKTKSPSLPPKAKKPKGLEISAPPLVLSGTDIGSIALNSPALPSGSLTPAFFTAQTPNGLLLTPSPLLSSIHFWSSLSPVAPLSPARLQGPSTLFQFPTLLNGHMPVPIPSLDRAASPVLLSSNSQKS
Outline: as §1

FEV = biological target: T7, FEV (Homo sapiens, UniProt Q99581 1-238); conditions: protein: recombinant; tags: N-terminal GST; dsDNA, one strand shown
T7 sequence: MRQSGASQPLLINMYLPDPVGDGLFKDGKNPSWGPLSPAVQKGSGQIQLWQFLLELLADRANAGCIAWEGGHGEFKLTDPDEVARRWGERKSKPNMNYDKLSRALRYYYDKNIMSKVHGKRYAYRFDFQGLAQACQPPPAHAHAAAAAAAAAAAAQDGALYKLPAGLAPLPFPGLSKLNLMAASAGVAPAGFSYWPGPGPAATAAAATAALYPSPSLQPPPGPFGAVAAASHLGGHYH
Outline: as §1

ETV5 = ETV5 (Homo sapiens, UniProt P41161 1-510); conditions: protein: recombinant; tags: N-terminal GST; dsDNA, one strand shown
ETV5, sequence (P41161 whole entry): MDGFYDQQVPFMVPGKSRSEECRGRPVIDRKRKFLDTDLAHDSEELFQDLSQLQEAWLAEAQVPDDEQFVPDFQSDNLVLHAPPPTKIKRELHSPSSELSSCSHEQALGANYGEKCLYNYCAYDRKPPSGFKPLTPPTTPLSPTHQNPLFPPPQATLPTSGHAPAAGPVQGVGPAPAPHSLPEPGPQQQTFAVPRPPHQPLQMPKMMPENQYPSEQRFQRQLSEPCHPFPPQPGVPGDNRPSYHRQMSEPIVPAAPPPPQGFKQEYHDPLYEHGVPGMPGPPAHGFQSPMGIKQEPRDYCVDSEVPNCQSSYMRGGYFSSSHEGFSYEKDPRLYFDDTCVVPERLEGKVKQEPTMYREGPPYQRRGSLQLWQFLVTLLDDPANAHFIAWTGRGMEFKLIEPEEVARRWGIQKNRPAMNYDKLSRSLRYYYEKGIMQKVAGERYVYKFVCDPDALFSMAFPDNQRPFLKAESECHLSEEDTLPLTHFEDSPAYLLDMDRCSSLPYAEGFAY
Outline: as §1

HSF1 = HSF1 (Homo sapiens, UniProt Q00613 1-529); conditions: protein: recombinant; tags: N-terminal GST; chain copies: 3; dsDNA, one strand shown
HSF1, sequence (Q00613 whole entry): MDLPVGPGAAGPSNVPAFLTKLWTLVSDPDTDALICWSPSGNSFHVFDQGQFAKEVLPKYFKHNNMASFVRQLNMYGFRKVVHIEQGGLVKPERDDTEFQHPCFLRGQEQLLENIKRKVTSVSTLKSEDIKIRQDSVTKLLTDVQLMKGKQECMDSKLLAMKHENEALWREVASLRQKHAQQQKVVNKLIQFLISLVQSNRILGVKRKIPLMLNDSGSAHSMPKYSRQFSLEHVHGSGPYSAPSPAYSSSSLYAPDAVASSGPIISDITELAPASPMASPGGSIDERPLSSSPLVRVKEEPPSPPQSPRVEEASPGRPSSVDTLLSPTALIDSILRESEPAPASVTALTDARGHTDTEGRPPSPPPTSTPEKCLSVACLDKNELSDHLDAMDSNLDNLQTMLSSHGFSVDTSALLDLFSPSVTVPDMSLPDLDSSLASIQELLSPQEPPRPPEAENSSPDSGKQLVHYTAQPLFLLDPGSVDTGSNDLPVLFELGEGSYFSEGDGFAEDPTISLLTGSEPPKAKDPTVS
Outline: as §1

ELF4 = ELF4 (Homo sapiens, UniProt Q99607 1-663); conditions: protein: recombinant; tags: N-terminal GST; dsDNA, one strand shown
ELF4, sequence (Q99607 whole entry): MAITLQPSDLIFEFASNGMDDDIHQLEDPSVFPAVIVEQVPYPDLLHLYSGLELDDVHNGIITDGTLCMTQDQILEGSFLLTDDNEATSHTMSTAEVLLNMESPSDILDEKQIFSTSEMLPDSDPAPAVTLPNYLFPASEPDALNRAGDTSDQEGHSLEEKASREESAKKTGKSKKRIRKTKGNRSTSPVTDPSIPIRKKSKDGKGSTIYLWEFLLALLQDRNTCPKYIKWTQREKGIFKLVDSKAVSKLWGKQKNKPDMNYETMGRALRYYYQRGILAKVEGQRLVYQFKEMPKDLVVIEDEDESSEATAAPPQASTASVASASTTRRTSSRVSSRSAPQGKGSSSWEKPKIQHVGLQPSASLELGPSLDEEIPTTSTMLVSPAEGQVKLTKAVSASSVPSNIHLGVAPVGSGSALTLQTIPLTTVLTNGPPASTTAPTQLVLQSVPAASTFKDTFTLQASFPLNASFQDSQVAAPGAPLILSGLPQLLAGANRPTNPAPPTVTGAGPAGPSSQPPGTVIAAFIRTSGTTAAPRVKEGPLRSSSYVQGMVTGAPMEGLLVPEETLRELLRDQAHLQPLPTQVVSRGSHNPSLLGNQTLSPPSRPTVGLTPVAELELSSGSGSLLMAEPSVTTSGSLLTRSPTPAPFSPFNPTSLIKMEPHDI
Outline: as §1

ELK4 = biological target: T8, ELK4 (Homo sapiens, UniProt P28324-2 1-405); conditions: protein: recombinant; tags: N-terminal GST; dsDNA, one strand shown
T8 sequence: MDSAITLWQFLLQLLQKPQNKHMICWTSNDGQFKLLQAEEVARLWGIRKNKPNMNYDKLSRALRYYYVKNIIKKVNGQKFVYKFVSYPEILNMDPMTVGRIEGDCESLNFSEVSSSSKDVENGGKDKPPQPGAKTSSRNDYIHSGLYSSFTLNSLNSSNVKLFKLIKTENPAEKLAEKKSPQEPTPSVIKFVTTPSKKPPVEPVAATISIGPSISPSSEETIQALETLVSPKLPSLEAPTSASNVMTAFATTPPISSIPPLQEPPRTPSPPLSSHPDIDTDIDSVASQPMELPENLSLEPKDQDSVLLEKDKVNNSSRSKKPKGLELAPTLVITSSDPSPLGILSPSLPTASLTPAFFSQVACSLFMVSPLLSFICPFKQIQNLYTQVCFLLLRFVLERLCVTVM
Outline: as §1

ETV2 = biological target: T9, ETV2 (Homo sapiens, UniProt O00321 1-342); conditions: protein: recombinant; tags: N-terminal GST; dsDNA, one strand shown
T9 sequence: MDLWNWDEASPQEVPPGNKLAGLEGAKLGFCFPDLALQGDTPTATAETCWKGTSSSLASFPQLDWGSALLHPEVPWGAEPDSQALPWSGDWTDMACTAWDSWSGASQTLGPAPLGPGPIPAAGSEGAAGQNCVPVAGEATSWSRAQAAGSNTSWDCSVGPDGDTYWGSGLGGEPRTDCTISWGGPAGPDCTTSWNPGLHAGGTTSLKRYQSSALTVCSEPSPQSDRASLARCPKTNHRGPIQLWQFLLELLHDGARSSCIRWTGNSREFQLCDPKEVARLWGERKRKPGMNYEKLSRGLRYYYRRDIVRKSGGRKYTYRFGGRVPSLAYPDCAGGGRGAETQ
Outline: as §1

ELF3 = biological target: T10, ELF3 (Homo sapiens, UniProt P78545 1-371); conditions: protein: recombinant; tags: N-terminal GST; dsDNA, one strand shown
T10 sequence: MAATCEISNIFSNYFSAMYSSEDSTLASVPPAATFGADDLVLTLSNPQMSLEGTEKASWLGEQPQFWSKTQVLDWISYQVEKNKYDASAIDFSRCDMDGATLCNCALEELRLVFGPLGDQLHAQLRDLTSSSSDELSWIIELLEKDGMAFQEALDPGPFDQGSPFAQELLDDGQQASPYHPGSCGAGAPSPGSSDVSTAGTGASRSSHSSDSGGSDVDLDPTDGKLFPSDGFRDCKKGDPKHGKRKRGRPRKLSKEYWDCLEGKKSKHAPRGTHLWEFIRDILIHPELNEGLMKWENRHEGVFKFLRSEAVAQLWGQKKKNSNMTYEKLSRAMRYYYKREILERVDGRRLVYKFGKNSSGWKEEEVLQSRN
Outline: as §1

CRX = CRX (Homo sapiens, UniProt O43186 1-299); conditions: protein: recombinant; tags: N-terminal GST; dsDNA, one strand shown
CRX, sequence (O43186 whole entry): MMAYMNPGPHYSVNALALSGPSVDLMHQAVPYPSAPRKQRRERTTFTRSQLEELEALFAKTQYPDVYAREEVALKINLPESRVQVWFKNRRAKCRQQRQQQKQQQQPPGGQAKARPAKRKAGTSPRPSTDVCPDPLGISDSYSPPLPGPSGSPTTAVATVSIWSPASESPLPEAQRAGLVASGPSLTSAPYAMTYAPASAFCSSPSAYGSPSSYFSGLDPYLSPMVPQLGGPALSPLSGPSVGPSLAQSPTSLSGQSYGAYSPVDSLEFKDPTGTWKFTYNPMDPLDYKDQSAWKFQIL
Outline: as §1

ETV1 = ETV1 (Homo sapiens, UniProt P50549 1-477); conditions: protein: recombinant; tags: N-terminal GST; dsDNA, one strand shown
ETV1, sequence (P50549 whole entry): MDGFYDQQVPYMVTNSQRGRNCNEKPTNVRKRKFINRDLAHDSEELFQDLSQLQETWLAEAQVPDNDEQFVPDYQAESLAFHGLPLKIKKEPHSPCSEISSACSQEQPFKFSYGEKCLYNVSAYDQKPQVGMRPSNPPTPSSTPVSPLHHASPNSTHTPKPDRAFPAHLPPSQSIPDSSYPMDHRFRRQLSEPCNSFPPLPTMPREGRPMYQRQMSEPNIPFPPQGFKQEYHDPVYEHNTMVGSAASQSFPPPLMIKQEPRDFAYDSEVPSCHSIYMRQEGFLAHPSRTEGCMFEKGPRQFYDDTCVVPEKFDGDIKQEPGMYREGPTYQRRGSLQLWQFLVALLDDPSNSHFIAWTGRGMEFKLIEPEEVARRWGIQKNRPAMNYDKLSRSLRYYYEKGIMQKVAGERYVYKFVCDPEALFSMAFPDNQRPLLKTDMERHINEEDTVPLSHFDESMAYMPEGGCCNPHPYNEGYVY
Outline: as §1

Row | Sequence | binding signal (FLI1) | binding signal (ELK1) | binding signal (GABPA) | binding signal (ERG) | binding signal (ELF1) | binding signal (EHF) | binding signal (SPI1) | binding signal (SPIB) | binding signal (ELK3) | binding signal (FEV) | binding signal (ETV5) | binding signal (HSF1) | binding signal (ELF4) | binding signal (ELK4) | binding signal (ETV2) | binding signal (ELF3) | binding signal (CRX) | binding signal (ETV1)
1 | CTATAG | 1.09 fold enrichment (6-mer frequency, TF over GST control) | 1.05 fold enrichment (6-mer frequency, TF over GST control) | 1.11 fold enrichment (6-mer frequency, TF over GST control) | 1.01 fold enrichment (6-mer frequency, TF over GST control) | 1.09 fold enrichment (6-mer frequency, TF over GST control) | 1.03 fold enrichment (6-mer frequency, TF over GST control) | 1.08 fold enrichment (6-mer frequency, TF over GST control) | 1.07 fold enrichment (6-mer frequency, TF over GST control) | 1.08 fold enrichment (6-mer frequency, TF over GST control) | 1.04 fold enrichment (6-mer frequency, TF over GST control) | 1.1 fold enrichment (6-mer frequency, TF over GST control) | 1.03 fold enrichment (6-mer frequency, TF over GST control) | 1.02 fold enrichment (6-mer frequency, TF over GST control) | 1.14 fold enrichment (6-mer frequency, TF over GST control) | 1.27 fold enrichment (6-mer frequency, TF over GST control) | 1.04 fold enrichment (6-mer frequency, TF over GST control) | 1.05 fold enrichment (6-mer frequency, TF over GST control) | 1.01 fold enrichment (6-mer frequency, TF over GST control)
2 | ATTAGG | 1.06 fold enrichment (6-mer frequency, TF over GST control) | 1.06 fold enrichment (6-mer frequency, TF over GST control) | 1.1 fold enrichment (6-mer frequency, TF over GST control) | 1.05 fold enrichment (6-mer frequency, TF over GST control) | 1.06 fold enrichment (6-mer frequency, TF over GST control) | 1.1 fold enrichment (6-mer frequency, TF over GST control) | 1.07 fold enrichment (6-mer frequency, TF over GST control) | 1.06 fold enrichment (6-mer frequency, TF over GST control) | 1.1 fold enrichment (6-mer frequency, TF over GST control) | 1.01 fold enrichment (6-mer frequency, TF over GST control) | 1.11 fold enrichment (6-mer frequency, TF over GST control) | 1.57 fold enrichment (6-mer frequency, TF over GST control) | 1.07 fold enrichment (6-mer frequency, TF over GST control) | 1.06 fold enrichment (6-mer frequency, TF over GST control) | 1.05 fold enrichment (6-mer frequency, TF over GST control) | 1.04 fold enrichment (6-mer frequency, TF over GST control) | 2.38 fold enrichment (6-mer frequency, TF over GST control) | 1.01 fold enrichment (6-mer frequency, TF over GST control)
